Measurements from the supplement of paper PMC3545927.
The other results are listed elsewhere or left out. No count for the full screen is at hand.

Molecular target: furin, P09958
Assay: furin cleavage Z-score vs untreated control; higher = more cleavage, active = 3.5 or more, inactive = 1 or less, 8 variable residues between constant flanks
Summary of the method: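 Furin-free reactions served as the baseline for the cleavage Z-score, which is the log read count lowess-adjusted and scaled by median absolute deviation. Counts came from released DNA, adapter-tagged by PCR and sequenced. Purified furin had cut 8-mer peptides fused to a cDNA oligonucleotide on magnetic beads during 7.5, 15 or 30 min at 1:10 enzyme:substrate.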
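Note: purified furin at 1:10 enzyme:substrate in 50 mM HEPES pH 7.5.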

furin, P09958, sequence (P09958 whole entry): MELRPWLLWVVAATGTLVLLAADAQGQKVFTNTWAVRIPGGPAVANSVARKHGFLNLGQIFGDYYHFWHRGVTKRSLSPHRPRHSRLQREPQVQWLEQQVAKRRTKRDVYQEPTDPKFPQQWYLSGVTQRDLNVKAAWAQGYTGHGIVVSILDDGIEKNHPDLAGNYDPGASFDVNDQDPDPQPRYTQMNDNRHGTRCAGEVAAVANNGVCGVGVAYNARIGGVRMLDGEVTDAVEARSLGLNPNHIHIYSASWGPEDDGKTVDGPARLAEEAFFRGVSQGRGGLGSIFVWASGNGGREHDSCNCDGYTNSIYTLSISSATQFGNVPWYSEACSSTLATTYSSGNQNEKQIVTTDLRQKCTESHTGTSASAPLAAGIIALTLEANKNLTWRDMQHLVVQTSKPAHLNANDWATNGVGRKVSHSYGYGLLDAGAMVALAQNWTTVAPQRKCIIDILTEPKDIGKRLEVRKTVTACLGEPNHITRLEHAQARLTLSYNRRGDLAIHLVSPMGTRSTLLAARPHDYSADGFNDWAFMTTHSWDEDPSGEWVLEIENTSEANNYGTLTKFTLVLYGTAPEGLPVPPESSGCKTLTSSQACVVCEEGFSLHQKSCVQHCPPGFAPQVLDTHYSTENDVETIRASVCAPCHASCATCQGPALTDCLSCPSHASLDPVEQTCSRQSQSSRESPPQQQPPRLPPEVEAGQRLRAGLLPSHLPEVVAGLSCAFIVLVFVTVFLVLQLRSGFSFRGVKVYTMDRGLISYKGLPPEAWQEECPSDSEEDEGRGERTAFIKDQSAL

Sequence | furin cleavage Z-score (7.5 min) | furin cleavage Z-score (15 min) | furin cleavage Z-score (30 min)
CADRSRTPRGAGNASASA [FS-759] | 3.99 (active) | 4.25 (active) | 4.12 (active)
CAGWLLSPRGAGNASASA [HC208] | 0.27 (inactive) | -1.63 (inactive) | 0.774 (inactive)
CAGASRSPRGAGNASASA [FS-237] | 3.32 | 4.49 (active) | 5.42 (active)
CAGAARLPRGAGNASASA [FS-777] | 0.571 (inactive) | 1.37 | 2.25
CAPERRDVCWAGNASASA [FS-1677] | -0.617 (inactive) | -1.12 (inactive) | 0.841 (inactive)
CASRCGSGPWAGNASASA [HC458] | -0.489 (inactive) | -1.8 (inactive) | -0.818 (inactive)
CAWLKRQKRNAGNASASA [FS-318] | 12.5 (active) | 12.8 (active) | 10.3 (active)
CALRRRLRKQAGNASASA [FS-362] | 4.47 (active) | 6.23 (active) | 5.78 (active)
CATWHRLRKGAGNASASA [FS-1427] | -1.13 (inactive) | -0.138 (inactive) | -1.3 (inactive)
CALRRRQKRQAGNASASA [FS-1234] | 11.3 (active) | 12.6 (active) | 9.62 (active)
CAFPDRVKRNAGNASASA [FS-770] | 3.16 | 3.37 | 3.96 (active)
CACGKRFKKNAGNASASA [FS-219] | 1.2 | -0.0472 (inactive) | 1.28
CAERRRQAGAAGNASASA [FS-1879] | -0.934 (inactive) | -0.697 (inactive) | -1.89 (inactive)
CAFDQGWGPIAGNASASA [HC393] | -0.624 (inactive) | -1.32 (inactive) | -0.893 (inactive)
CATTPCSGSGAGNASASA [HC1936] | -2.04 (inactive) | 2.2 | -0.763 (inactive)
CASTPCSGHLAGNASASA [HC2536] | -0.918 (inactive) | -1.44 (inactive) | -0.11 (inactive)

Sequence | furin cleavage Z-score (7.5 min) | furin cleavage Z-score (15 min) | furin cleavage Z-score (30 min)
CATDNRSRKRAGNASASA [FS-1658] | -0.57 (inactive) | 0.304 (inactive) | -1.94 (inactive)
CAEVCTSTWVAGNASASA [HC2200] | -1.07 (inactive) | -0.375 (inactive) | 0.694 (inactive)
CAAVEVDGAGAGNASASA [CS7] | 0.521 (inactive) | 0.0281 (inactive) | -2.24 (inactive)
CASLKRDVSLAGNASASA [FS-2473] | -0.763 (inactive) | 0.0335 (inactive) | 1.41
CASLKRQKRQAGNASASA [FS-502] | 11.6 (active) | 12.1 (active) | 8.85 (active)
CAENPCHRPSAGNASASA [HC2341] | -0.397 (inactive) | 1.48 | 0.0102 (inactive)
CALLRRPFRQAGNASASA [FS-1361] | 2.8 | 1.06 | 3.65 (active)
CAEVIKGGRHAGNASASA [HC852] | -2.02 (inactive) | -1.42 (inactive) | -1.4 (inactive)
CASDGRGKRHAGNASASA [FS-1277] | 6.1 (active) | 6.45 (active) | 6.27 (active)
CAVQIVSTAAAGNASASA [HC690] | 0.498 (inactive) | -1.18 (inactive) | -0.374 (inactive)
CASSNVSVAHAGNASASA [HC1554] | -2.36 (inactive) | -0.374 (inactive) | -0.657 (inactive)
CANLLRVFRQAGNASASA [FS-468] | 0.426 (inactive) | -0.885 (inactive) | 0.089 (inactive)
CALYRLGAVQAGNASASA [HC973] | 0.321 (inactive) | -0.642 (inactive) | 0.286 (inactive)
CAKQGVSKRHAGNASASA [FS-261] | 2.25 | 2.44 | 3.51 (active)
CALLRIPQAIAGNASASA [HC329] | -0.657 (inactive) | -1.81 (inactive) | -0.194 (inactive)
CALLRRGKRHAGNASASA [FS-51] | 11 (active) | 10.8 (active) | 8.35 (active)
